From PubChem BioAssay AID1476 (National Center for Advancing Translational Sciences (NCATS), 2009)
Among all 200,000 compounds or so, about 4,500 (2.2%) were called active. Not shown: some 12% with an inconclusive outcome. Only a selection was taken, and actives are over-represented in it overall. Unmarked numbers belong to inactive results. Calls follow the shape of the dose curve; as a rule, active = well fitted inhibition curve with a large enough effect; inconclusive = small, poorly fitted or top-dose-only effect, or effect the other way; inactive = flat fitted curve, though single readings scatter.

target: Cruzipain (Trypanosoma cruzi) (UniProt P25779); test: qHTS Assay for Promiscuous and Specific Inhibitors of Cruzain (without detergent); conditions: purified cruzain, Z-FR-AMC fluorescence, no detergent; also: nearly all actives have a fitted effect of over 40% in size;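 as to max response, negative = inhibition: plate controls were enzyme without inhibitor for no effect and buffer without enzyme for full effect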
Sequence (P25779 123-467 limits assumed): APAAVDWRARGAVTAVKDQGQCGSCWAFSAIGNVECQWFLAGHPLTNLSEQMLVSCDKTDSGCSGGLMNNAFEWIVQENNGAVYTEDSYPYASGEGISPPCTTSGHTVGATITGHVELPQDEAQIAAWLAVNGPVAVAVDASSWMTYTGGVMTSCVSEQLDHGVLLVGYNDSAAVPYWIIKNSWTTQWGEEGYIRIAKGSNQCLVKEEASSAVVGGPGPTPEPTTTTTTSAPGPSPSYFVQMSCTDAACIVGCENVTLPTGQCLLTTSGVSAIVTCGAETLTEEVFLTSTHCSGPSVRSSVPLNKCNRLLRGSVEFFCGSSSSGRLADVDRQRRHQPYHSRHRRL
Summary of the method: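 Detergent-free condition (0.00005% Triton X-100) in acetate buffer pH 5.5 with DTT. 1.5 nM enzyme and compound were pre-mixed 15 min, then 2 uM Z-FR-AMC substrate added; reaction progress from fluorescence change between first and third reads (60 s).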
Potency is read from the fitted curve at half-maximal effect.

Row | SMILES | max response, negative = inhibition | Potency
1 | O=C(CCSCc1ccccc1F)N1CCN(c2ccc(Cl)cc2)CC1 | 2.72% | 
2 | CC(=O)c1c(C)[nH]c(C(=O)OCC(=O)Nc2cc(S(=O)(=O)N3CCCCC3)ccc2C)c1C | 9.33% | 
3 | COc1ccc(OCC(=O)OCC(=O)Nc2ccc(S(=O)(=O)N3CCCCC3)cc2)cc1 | 6.2% | 
4 | Cc1ccc(C)c(NC(=O)Cn2ccn(-c3ccc(F)cc3)c(=O)c2=O)c1 | -16.8% | 
5 | O=C(Nc1ccc(F)cc1F)c1ccc2c(=O)n3c(nc2c1)CCCCC3 | -3.34% | 
6 | O=C(Cc1ccc(Cl)cc1)NCC(c1cccs1)S(=O)(=O)c1ccc(Cl)cc1 (stereo unspecified) | 1.56% | 
7 | CCc1ccccc1OCCSc1nc(-c2cccs2)nc2cc(=O)[nH]n12 |  | 3.16 µM (active)
8 | CCC(=O)N1CCc2cc(S(=O)(=O)NC(C(=O)NCCc3ccc(C)cc3)C(C)C)ccc21 (stereo unspecified) | -12.9% | 
9 | COc1ccc(NC(=O)Cn2c(=O)n(CCC(C)C)c(=O)c3cccnc32)cc1Cl | -5% | 
10 | Cc1ccc(-c2nc(-c3cccnc3)sc2CC(=O)Nc2ccc(C)c(Cl)c2)cc1 |  | 25.1 µM (active)
11 | COC(=O)COc1ccc2oc(=O)cc(C)c2c1 | -6.25% | 
12 | Cc1ccc(CNC(=O)CSc2c(C)cnc3c2c(=O)n(C)c(=O)n3C)cc1 | -5.95% | 
13 | C=CC(C1=CC(=O)C=CC1=O)c1ccc(O)cc1 (stereo unspecified) | -6.77% | 
14 | Nc1c(C(=O)NCc2ccccc2)nnn1Cc1cccc(Cl)c1 | -27.5% | 
15 | O=C(Nc1ccc2c(c1)OCO2)c1ccc(N2C(=O)c3ccccc3C2=O)cc1 |  | 6.31 µM (active)
16 | O=C(NCCc1ccccc1)/C(=C\c1ccc([N+](=O)[O-])cc1)NC(=O)c1ccccc1 | -28.6% | 
17 | Cc1cccc(NC(=O)c2sc(-c3ccccc3)nc2-c2ccc([N+](=O)[O-])cc2)c1 |  | 20 µM (active)
18 | COc1ccccc1C(=O)OCc1cc(=O)n2nc(-c3cccs3)sc2n1 | -3.73% | 
19 | Cc1ccc2nc(S(=O)(=O)O)[nH]c2c1 | -1.87% | 
20 | Cc1ccc(/C=N/NC(=O)C2=NNC(c3ccccc3)(c3ccccc3)C2)c(O)c1 |  | 20 µM (active)
21 | COc1ccc(C(=O)NNS(=O)(=O)c2ccc(C)cc2)cc1 | -9.3% | 
22 | CCc1nnc(NC(=O)CSc2nnc(Cc3ccccc3)n2-c2ccc(OC)cc2)s1 | -3.04% | 
23 | Cc1ccc(NC(=O)c2ccc3[nH]c(C)cc(=O)c3c2)c(C)c1 | -6.14% | 

Row | SMILES | max response, negative = inhibition | Potency
24 | CNc1nc(-c2ccccc2OC)nc2ccccc12 | -18.4% | 
25 | Clc1cccc(N=C2NN=C(c3ccc4c(c3)OCCO4)CS2)c1 |  | 10 µM (active)
26 | COc1ccc(C)cc1NC(=O)C(Sc1ccccc1)c1ccccc1 (stereo unspecified) | -12.8% | 
27 | O=c1cc(CN2CCN(c3cccc(Cl)c3)CC2)c2cc3c(cc2o1)CCCC3 |  | 12.6 µM (active)
28 | O=[N+]([O-])c1ccc(N2CCN(S(=O)(=O)c3ccc4ccccc4c3)CC2)cc1NCc1ccco1 |  | 7.94 µM (active)
29 | Cc1cc(C)cc(OCc2nnc(SCC(=O)Nc3ccccc3)o2)c1 | 4.82% | 
30 | CC(=O)c1cccc(NC(=O)c2nc(-c3ccccc3)n(-c3cccc(C)c3)n2)c1 | -26.5% | 
31 | CCOc1ccc(C2C(C(=O)Nc3ccc(Cl)cc3)=C(C)Nc3nc(C(F)(F)F)nn32)cc1 (stereo unspecified) | 3.69% | 
32 | CCCCN(C)CCCNC(=O)CN1N=C(c2ccc(OC)cc2)CCC1=O | 2.7% | 
33 | Cc1ccc(-n2c(SCC(=O)Nc3ncc(Cl)cc3Cl)nc3ccccc32)cc1 |  | 20 µM (active)
34 | COc1ccc(-c2csc(NC(=O)CCCc3cccs3)n2)cc1 |  | 10 µM (active)
35 | CC(C)Nc1nc(N(c2ccccc2)c2ccccc2)nc(-n2ccnc2)n1 | 11.1% | 
36 | CC1CCN(c2nc3ccc(C(=O)N4CCN(c5ccccc5)CC4)cc3s2)CC1 | -2.72% | 
37 | Cc1ccc(Cn2c(C)c3cnn(CC(=O)NCc4ccccc4)c(=O)c3c2C)cc1 | -6.45% | 
38 | Cc1ccc(-c2nnc(SCC(=O)NCc3ccccc3)nc2-c2ccc(C)cc2)cc1 | -17.5% | 
39 | N#Cc1cc([N+](=O)[O-])ccc1Oc1cccc(/C=N/NC(=O)c2ccc(Cl)cc2)c1 |  | 20 µM (active)
40 | Cc1ccc(Nc2nnc(SCc3ccccc3)s2)cc1 | -12.9% | 
41 | COc1ccc(Cn2ccnc2SCC(=O)NCc2ccco2)cc1 | -5.79% | 
42 | CCn1cc(CCC(=O)NCc2ccc(F)cc2)c2ccccc21 | -13.6% | 
43 | Cc1nn(CC(=O)O)c(=O)c2cc3cc(F)ccc3n12 | -12.5% | 
44 | CCOc1ccc(NC(=O)Cn2c(C)ccc(C#N)c2=O)cc1 | -12.5% | 
45 | O=C(NCc1ccccc1Cl)c1cccn1-c1nnc(N2CCCCC2)s1 | -7.04% | 
46 | COc1cccc(CNC(=O)c2ccc3c(c2)sc2nc(-c4cccc(OC)c4)cn23)c1 | -4.99% | 

Row | SMILES | max response, negative = inhibition | Potency
47 | Cc1ccc(-n2c(C)cc(/C=N\NC(=O)CC(=O)NC(C)C)c2C)cc1 | -4.29% | 
48 | Cc1nc(SCC(=O)Nc2cc(C)on2)c2c(C)c(C)sc2n1 | -4.16% | 
49 | O=S(=O)(NCC(c1ccccc1)N1CCc2ccccc21)c1ccccc1 (stereo unspecified) | 4.54% | 
50 | CCN(CC)S(=O)(=O)c1ccc2c(c1)N(CC(=O)NCC(C)c1ccccc1)C(=O)CO2 (stereo unspecified) | 13.8% | 
51 | Cc1ccc(C(=O)COC(=O)C(Cc2c[nH]c3ccccc23)NC(=O)c2ccc(Br)cc2)cc1 (stereo unspecified) |  | 12.6 µM (active)
52 | COc1ccc(NC(=O)CSc2nccn2Cc2ccc3c(c2)OCO3)cc1 | -5.6% | 
53 | Cc1ccc(C2C=C(c3ccc(Cl)cc3)Nc3nc(NC(=O)CCC(=O)O)nn32)cc1 (stereo unspecified) | -6.04% | 
54 | COc1ccc(-c2c(C)cc3oc(=O)cc(-c4ccccc4)c3c2C)cc1OC | -25.9% | 
55 | Cc1nn(CC(=O)NCCc2ccccc2)c(=O)c2c1sc1ccccc12 | -12% | 
56 | CC(Sc1nc2ccccc2c(=O)n1Cc1ccco1)C(=O)c1ccccc1 (stereo unspecified) | -8.72% | 
57 | COCCNC(=O)CCCN1C(=O)c2ccccc2Sc2ncccc21 | 15.3% | 
58 | COCCNC(=O)CSc1c(C)cnc2c1c(=O)n(C)c(=O)n2C | 7.18% | 
59 | CCNC(=S)N(CCc1c(C)[nH]c2ccc(C)cc12)Cc1ccco1 | -13.2% | 
60 | O=C(Nc1cccc2ncccc12)c1ccc(-c2ccc(Cl)cc2Cl)o1 | -11.1% | 
61 | COc1cccc(NC(=O)Cn2c(=O)cc(C)c3c(C)nn(-c4cccc(F)c4)c32)c1 | -8.29% | 
62 | N#Cc1nc(/C=C/c2ccc(F)cc2)oc1NC1CCCCC1 | -7.33% | 
63 | COc1ccc([N+](=O)[O-])cc1NC(=O)CCc1ccccc1 | -3.31% | 
64 | CS(=O)(=O)c1ccc2nc(NC(=O)C3CCCCC3)sc2c1 | 6.38% | 
65 | Cc1cccc(N=C2NC(=O)/C(=C/c3cn(C)c4ccccc34)S2)c1 |  | 31.6 µM (active)
66 | Cc1[nH]c2ccccc2c1C(c1ccccc1)c1cccs1 (stereo unspecified) | 3.04% | 
67 | Cc1ccc(NC2(C#N)C(=O)Nc3ccccc32)cc1 (stereo unspecified) | -4.74% | 
68 | COc1ccc(C(CC(=O)O)NC(=O)Cc2ccccc2)cc1 (stereo unspecified) | 10.2% | 
69 | CNC(=S)N/N=C/c1ccc(OCc2ccccc2)c(Br)c1 |  | 25.1 µM (active)

Row | SMILES | max response, negative = inhibition | Potency
70 | Cc1cccc(NC(=O)Cn2c(=O)n(CCC(C)C)c(=O)c3cccnc32)c1 | -11.5% | 
71 | Cc1ccccc1NC(=O)Cn1c(=O)n(CCc2ccccc2)c(=O)c2ccccc21 | -10.6% | 
72 | CCc1nnc(SCc2nc(-c3cccc(C)c3)oc2C)c2cc3sc(C)cc3n12 | -17.8% | 
73 | COc1ccc(C2CC(c3ccccc3)=NN2C(=O)CSc2nccc(=O)[nH]2)cc1 (stereo unspecified) | -19% | 
74 | COc1ccc(C)cc1Nc1nc2ccccc2c2nnc(C)n12 | -0.388% | 
75 | Brc1ccc(/C=N/N2CCN(C3c4ccccc4-c4ccccc43)CC2)s1 |  | 12.6 µM (active)
76 | CCc1ccc(CN(Cc2ccco2)C(=O)COc2ccc(Cl)c(C)c2)cc1 | -28.4% | 
77 | O=S(=O)(c1ccc(Cl)cc1)c1nnn2c1nc(NC1CCCC1)c1sccc12 | 1.8% | 
78 | COC(=O)c1ccc(CSc2ccccc2C)o1 | -6.13% | 
79 | CCOC(=O)CNC(=O)c1cc2c(=O)n3cccc(C)c3nc2s1 | -17.8% | 
80 | COc1ccc(-c2nc3c4ccccc4n(CC(=O)Nc4ccc(C(C)=O)cc4)c(=O)n3n2)cc1 | 12.6% | 
81 | O=[N+]([O-])c1ccc(N2CCN(S(=O)(=O)c3ccccc3)CC2)cc1N1CCc2ccccc2C1 |  | 7.94 µM (active)
82 | Cc1ccc(OCC(=O)OCc2cc(=O)n3nc(C4CC4)sc3n2)cc1C | -7.58% | 
83 | Cc1ccccc1CNC(=O)CCc1cn(Cc2ccccc2C)c2ccccc12 | 0.523% | 
84 | Cc1ccc(-n2c(SCC(=O)Nc3cccc(F)c3)nc3c(oc4ccccc43)c2=O)cc1C |  | 12.6 µM (active)
85 | COc1ccc(NC(=O)Cn2nnc(C(=O)NCCc3ccc(OC)c(OC)c3)c2N)cc1 | 28.4% | 
86 | CCn1cc(C(=O)NCc2ccc(C)cc2)c(=O)c2cc(S(=O)(=O)N3CCc4ccccc4C3)ccc21 | -8.13% | 
87 | CC(C)OCCCNc1ncnc2c1[nH]c1ccc(F)cc12 | -22.4% | 
88 | CC(C)CN(C(=O)c1cccc(S(=O)(=O)N2CCCCC2)c1)C1CCS(=O)(=O)C1 (stereo unspecified) | 5.95% | 
89 | COc1cccc(CNC(=O)c2ccc3c(c2)N(Cc2ccc(C(F)(F)F)cc2)C(=O)c2ccccc2S3)c1OC |  | 10 µM (active)
90 | Cc1ccc2nc(COc3cccc(NC(=O)c4cccc(Cl)c4)c3)cc(=O)n2c1 | -16.6% | 
91 | CSc1nc(-c2ccccc2Cl)nc2c1Cc1c(CO)cnc(C)c1O2 | -8.02% | 
